An excerpt weighted towards active compounds, which were near 7.3% of everything screened.
HCV inh = inhibitors of hepatitis C virus infection | Huh7.5.1 HCVcc-Cre infection, luciferase reporter, 44 h | Potency, µM (series often up to 41.8 µM), without a hit: top-dose activity change, negative = inhibition, usual class: inhibitors | 3.4% of 340,000 active | AID 651820; note: potency is the fitted concentration of half-maximal effect
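HCVcc-Cre virus at an moi near 0.5 was added right after compound to cells cultured 4 h from seeding (1,000 cells/well). Luciferase activity was determined 44 h later, 15 min after substrate addition at RT.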
FMDV inh = antivirals against foot and mouth disease virus; 1.2% of 410,000 active; Potency, µM (doses to about 57.9 µM), without a hit: at the highest dose activity change, negative = inhibition, actives largely listed as inhibitors; FMDV antiviral cell-based qHTS; calls by dose curve; tested in HEK293T cells; note: read-out not given here; potency is the fitted concentration of half-maximal effect; nearly all actives have a fitted effect of over 45% in size
AmpC detergent = blocks E. coli AmpC beta-lactamase in detergent assay; P00811; AmpC hydrolysis of nitrocefin, absorbance 480 nm, 0.01% Triton; Potency, µM (titrated, usually from 114 µM), inactives show at the highest dose activity change, negative = inhibition, usual class: inhibitors; 0.041% of 370,000 active; AID 485294;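 note: potency is the fitted concentration of half-maximal effect; 0% = no-compound wells and -100% = no-enzyme wells; nearly all actives have a fitted effect of over 25% in size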
Target sequence (P00811 whole entry, looked up): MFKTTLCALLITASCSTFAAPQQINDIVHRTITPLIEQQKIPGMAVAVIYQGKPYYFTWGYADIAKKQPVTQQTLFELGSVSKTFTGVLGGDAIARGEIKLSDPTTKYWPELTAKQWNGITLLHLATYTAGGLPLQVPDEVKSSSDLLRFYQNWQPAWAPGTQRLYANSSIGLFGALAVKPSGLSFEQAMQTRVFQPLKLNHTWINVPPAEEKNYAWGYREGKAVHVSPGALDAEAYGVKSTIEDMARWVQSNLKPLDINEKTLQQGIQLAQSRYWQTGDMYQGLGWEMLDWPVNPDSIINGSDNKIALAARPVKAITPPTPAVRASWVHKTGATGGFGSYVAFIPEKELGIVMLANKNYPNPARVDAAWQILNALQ
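AmpC (5.3 nM in the dispensed reagent) in 20 mM phosphate pH 7.0 with 0.01% (detergent screen) or 0.0001% Triton X-100 was preincubated with compounds for 15 min at room temperature. Nitrocefin was then added from an 800 uM solution, and hydrolysis was followed at 480 nm.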
AmpC inh no detg = AmpC beta-lactamase inhibition without detergent | P00811 | AmpC nitrocefin hydrolysis, absorbance 480 nm, 0.0001% Triton | Potency, µM (titrated, usually from 57.1 µM), for inactives: at the top dose activity change, negative = inhibition, usual class: inhibitors | 0.52% of 330,000 active;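 note: potency is the fitted concentration of half-maximal effect; plate controls were no compound for no effect and no enzyme for full effect; nearly all actives have a fitted effect of over 20% in size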
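20 mM phosphate pH 7.0 + 0.01% (detergent screen) or 0.0001% Triton X-100; 5.3 nM AmpC reagent; cpd preinc 15 min RT; nitrocefin (800 uM stock) to start; A480 q20 s × 4 min; Activity was normalised to no-enzyme and no-compound control wells.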
HCMV inh = human cytomegalovirus inhibition; 4.5% of 410,000 active; AID 1259415; activity change, negative = inhibition, % at 57.5 µM; HFF cells, HCMV-luciferase reporter, 72 h; stronger effect = lower value; in the data active = activity change below about -60%; inconclusive = no clear call, values can overlap the other calls; inactive = above about -39%
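Human foreskin fibroblasts infected with luciferase-reporter HCMV at MOI 1 PFU/cell, compounds at two doses. Luciferase measured 72 h post infection; normalized to buffer-only basal and Salinomycin (10uM) controls.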
* marks the source's active call; other numbers are inactive results; u = inconclusive; x = no result given; ! = a repeat was not active; [ ] = another dose, or the depositor's remark. Unless noted, calls come from the whole dose curve; as a rule, active = well fitted curve in the direction sought with a large enough effect; inconclusive = small, poorly fitted or top-dose-only effect, or another doubt; inactive = no such curve, though single readings can be large; an effect the other way counts as inactive or inconclusive. Unless noted, % is set by controls: 0 for no effect and ±100 for the full control effect.

SMILES	HCV inh	FMDV inh	AmpC detergent	AmpC inh no detg	HCMV inh
COc1ccc(OC)c(-c2cc(Cl)c3c(c2)CC(CNC(=O)[C@@H]2CCCN2C(C)=O)O3)c1 (stereo partly drawn)	x	-2.7%	x	x	x
Cc1ccc(S(=O)(=O)c2c(C)nn(C(C)(C)C)c2OC(=O)c2ccco2)cc1	-3.9%	12.6µM*	3.3%	24.9%	33.4
COc1cc(/C=C/CNC[C@H]2O[C@@H](n3ccc(N)nc3=O)[C@H](O)[C@@H]2O)ccc1O	x	-14.1%	x	x	-2.4
C[C@H](CO)N1C[C@H](C)[C@H](CN(C)C(=O)Nc2ccc(C(C)(C)C)cc2)OCc2cnnn2CCCC1=O	x	6.2%	x	x	-18.6
Cc1nc2ccc(S(=O)(=O)N(C)CC(=O)Nc3ccc(C(C)C)cc3)cc2s1	x	-1.7%	23.3%	x	-60.4*
COc1ccc(C(C)=O)cc1CSC(=S)N1CCSCC1	x	x	x	x	22.0
CCN1C(=O)/C(=C2/C(=O)N3c4c(cc(OC(C)=O)cc42)C(C)=CC3(C)C)SC1=S	12.6%	u	-6.8%	-18.1%	6.5
CC(C)Cc1ccc(C(C)C(=O)Nc2cccnc2)cc1 (stereo not drawn)	3.16µM*	-26.2%	2.6%	19.0%	-77.9*
O=C(/C=C/c1cccc([N+](=O)[O-])c1)Nc1ccccc1N1CCOCC1	-26.5%	u	-7.0%	u	-60.5*
O=C(O)CCSc1nc2ccccc2s1	0.1%	39.8µM*	-13.5%	-12.7%	-82.5*
COc1cc(/C=C2\SC(=S)N(CCC(=O)Nc3ccccc3O)C2=O)cc(OC)c1OC	u	u	-12.2%	-24.7%	-68.9*
CC(=O)Nc1ccc(C(=O)N/N=C/c2cc(Br)cc(Br)c2O)cc1	-7.6%	-14.4%	-10.5%	-19.4%	-7.8
CC1CCN(C(=O)CSc2nnc(Cc3cccn3C)n2-c2ccc(F)cc2)CC1	11.3%	-23.7%	u	6.31µM*	-7.4
Cc1ccc(NC(=O)c2c(C(F)(F)F)nn(C)c2SCc2cccc(C(F)(F)F)c2)cc1C	u	-27.4%	0.9%	1.1%	-88.1*
Nc1nonc1-n1nnc(C(=O)N/N=C/c2ccc(OCc3ccc(F)cc3)cc2)c1COc1ccccc1	u	-12.9%	u	-41.7%	-73.1*
CCS(=O)(=O)N1Cc2ccccc2CC1C(=O)Nc1nnc(SCc2ccc(C#N)cc2)s1 (stereo not drawn)	-12.0%	-28.2%	-5.7%	-33.1%	-66.3*
CCCCOC(=O)Nc1ccc(S(=O)(=O)Nc2nc(C)cc(C)n2)cc1	2.6%	50.1%	-0.8%	-16.3%	24.6
O=C(COC(=O)c1ccc(S(=O)(=O)NCc2ccco2)cc1)Nc1ccccc1OC(F)F	11.2µM*!	16.8%	1.8%	-19.7%	59.6
O=C(NCc1ccccc1)C1=C[C@@H](c2csc3ccccc23)C[C@@H](OCc2ccc(CO)cc2)O1	u	2.8%	9.3%	-8.9%	-97.9*
Cc1ccc(S(=O)(=O)N(C)Cc2ccc(C(=O)N/N=C3\CCCC(=O)C3)cc2)cc1	u	-12.2%	-4.5%	-59.4%	-38.0
CN(C)c1cccc(C(=O)OCc2cc(=O)oc3cc(O)ccc23)c1	u	4.8%	-1.7%	17.8µM*	8.1
COCC1CN(CCc2ccc(F)cc2)S(=O)(=O)c2c(F)cccc2O1 (stereo not drawn)	x	x	x	x	-19.3
Cc1ccc2cc(CCl)c(Cl)nc2c1	10µM*	u	-3.2%	-35.9%	4.6
COc1ccc(CNC(=O)CCCN2C(=O)NC3(CCCC3)C2=O)cc1	6.9%	-4.8%	0.8%	-3.2%	-18.2
COc1ccc(C2CC(O)(c3ccccc3)Oc3cc(OC)c(OC)c(OC)c32)cc1 (stereo not drawn)	-26.0%	6.2%	14.0%	11.1%	41.8
SMILES	HCV inh	FMDV inh	AmpC detergent	AmpC inh no detg	HCMV inh
Cn1c(=O)c2c(nc(N/N=C/c3cccnc3)n2Cc2ccc(F)cc2)n(C)c1=O	-3.0%	-17.6%	-5.1%	-15.2%	-7.3
Cn1cc([N+](=O)[O-])c(C(=O)Nc2ccn(Cc3c(F)c(F)cc(F)c3F)n2)n1	u	-18.8%	2.4%	-3.3%	-92.1*
COC(=O)c1cc(=O)nc(NN=C(C)C)s1	x	x	x	x	-9.4
CN(C(=O)CSc1nc2ccc(NC(=O)c3cccs3)cc2s1)c1ccccc1	x	u	19.4%	x	-75.7*
COc1ccc(C)cc1N(C(=O)c1ccccc1)c1nc2ccccc2s1	15.8µM*	-24.0%	u	-19.0%	-23.6
O=C(O)CCCN1C(=O)/C(=C/c2ccncc2)SC1=S	u	-24.8%	-5.6%	-10.5%	-61.4*
O=C(O)/C=C/c1cn(-c2ccccc2)nc1-c1ccc2c(c1)OCCO2	3.5%	10.9%	-5.6%	-19.5%	-13.7
CCOc1ccc(C2C(C(=O)Nc3ccccc3)=C(C)Nc3nc(SCc4cc(C)ccc4C)nn32)cc1 (stereo not drawn)	x	-11.7%	8.3%	x	15.7
COc1cccc(C2CC(c3c(-c4ccccc4)c4cc(Cl)ccc4[nH]c3=O)=NN2S(C)(=O)=O)c1OC (stereo not drawn)	11.2µM*	u	3.7%	133.9%	-6.3
COc1cc(OC)c(NC(=O)Cn2nc(C)n3cccc3c2=O)cc1Cl	x	-10.2%	16.8%	x	-11.4
Cc1ccccc1CNC(=O)C(=O)NCCC1CCCCN1S(=O)(=O)c1cccs1 (stereo not drawn)	u	-10.4%	u	-33.9%	-28.9
CNc1nc2cnc(Nc3ccc(F)c(Cl)c3)cc2n1-c1cc(OC)c(OC)c(OC)c1	x	x	x	x	75.6
O=C(NCc1ccco1)c1ccc2c(c1)N(Cc1ccc(Cl)cc1)CCS2	10µM*	-16.5%	-6.1%	-46.0%	u
CCC1CCCCN1S(=O)(=O)c1ccc(C(=O)N(CCCN(C)C)c2nc3cc4c(cc3s2)OCO4)cc1 (stereo not drawn)	12.6µM*	-13.7%	-0.4%	213.7%	-17.0
O=C1CC(C(=O)N2CCCC(c3nc(-c4ccncc4)ncc3-c3ccccc3)C2)C2(CCCCC2)O1 (stereo not drawn)	x	-3.7%	x	x	x
Cc1cccc(-c2nc(S(=O)(=O)c3ccc(F)cc3)c(N3CCN(c4ccccc4)CC3)o2)c1	x	-11.4%	-0.9%	x	-9.0
Fc1ccc(COc2cccc(CNCc3ccncc3)c2)cc1	u	-22.5%	1.3%	8.6%	-71.1*
COc1cc(/C=C/c2nc3ccccc3c(=O)[nH]2)ccc1OC(F)F	-14.0%	48.8%	-20.3%	-3.2%	-12.6
CCC(c1ccc(O)c(O)c1)C(CC)c1ccc(O)c(O)c1 (stereo not drawn)	12.6µM*	-18.3%	x	x	x
Cc1ccccc1CNC(=O)Nc1ccc2c(c1)N(C)C(=O)c1ccccc1S2	x	u	17.2%	x	-96.7*
CCOc1ccc(CNC(=O)Nc2ccc3c(c2)N(C)C(=O)c2ccccc2S3)cc1	x	u	3.7%	x	-62.2*

Screens: PubChem BioAssay, National Center for Advancing Translational Sciences (NCATS)
